# Assay outcomes deposited in PubChem by several laboratories.
# EBNA-1 inh – blocks EBNA-1 binding to DNA; EBNA-1 DNA binding, fluorescence polarization; inhibition, % at 14.8 µM; hit rate 0.34% among 300,000; AID 1950; in the data active = inhibition above about 28%
# GRIN3A LBD mod – modulators (binders) of human NR3A ligand-binding domain; NR3A LBD differential scanning fluorimetry, Tm shift; 0% = protein alone, 100% = glycine-bound protein; AID 1259313; Tm shift relative to glycine control, % at 25 µM; hit rate 2.5% among 340,000;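 active = melting temperature shift of at least 10% of the positive control shift, at one fixed dose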
# Rpn11 block – inhibitors of human proteasome Rpn11; hit rate 0.59% among 360,000; human 26S proteasome, Ub4-pepOG fluorescence polarization; 20S core pre-blocked with epoxomicin; inhibition, % at 20 µM; O00487; AID 588493;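 active = inhibition at 20 µM, scaled to each plate's controls, above about 33%, limit read from the data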
# ZTA counter – counter-screen for EBNA-1 inhibitors: inhibitors of Epstein-Barr virus ZTA | P03206 | ZTA-DNA binding, fluorescence polarization | inhibition, % at 11 µM | hit rate 0.15% among 320,000 | AID 2234; in the data active = inhibition above about 33%
# Target sequence (P03206 whole entry, looked up): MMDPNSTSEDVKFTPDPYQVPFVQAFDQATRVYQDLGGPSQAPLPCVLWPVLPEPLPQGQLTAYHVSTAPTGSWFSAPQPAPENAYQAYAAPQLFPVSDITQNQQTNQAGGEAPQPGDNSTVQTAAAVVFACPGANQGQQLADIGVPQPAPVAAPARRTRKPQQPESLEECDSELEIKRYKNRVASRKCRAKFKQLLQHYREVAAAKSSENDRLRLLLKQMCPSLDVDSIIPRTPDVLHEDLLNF
# TPT1 inh – C. albicans TPT1 enzyme inhibition | inhibition, % at 5 µM | hit rate 0.81% among 300,000 | recombinant caTPT1, FP RNA substrate dephosphorylation | AID 1962;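 active = inhibition above the mean of all tested compounds plus 3 SD, set per screening campaign, cut at about 24% in these data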;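 note: plate controls were DMSO alone for no effect and ferristatin control at 100 nM for full effect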
# dFosB activator – enhances mouse delta FosB homodimer DNA binding. P13346. purified delta FosB, TAMRA-CDK5 oligo fluorescence polarization; percent of positive-control signal above neutral wells. activation, % at 25 µM. hit rate 0.99% among 340,000;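 active = mean activation above about 17%, with every replicate also reaching it, limit read from the data, passing the limit was not always enough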
# Target sequence (P13346 whole entry, looked up): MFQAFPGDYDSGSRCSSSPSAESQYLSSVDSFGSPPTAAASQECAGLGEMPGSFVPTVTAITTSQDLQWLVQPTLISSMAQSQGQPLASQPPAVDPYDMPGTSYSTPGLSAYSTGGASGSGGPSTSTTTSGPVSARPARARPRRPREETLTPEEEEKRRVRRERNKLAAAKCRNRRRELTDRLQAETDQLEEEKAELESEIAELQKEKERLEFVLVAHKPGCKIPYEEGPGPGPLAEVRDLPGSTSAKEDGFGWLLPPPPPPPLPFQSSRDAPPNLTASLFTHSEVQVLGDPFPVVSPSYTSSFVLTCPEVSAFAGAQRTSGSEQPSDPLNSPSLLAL
# Numbers without * were called inactive; · = no result given. Most compounds without a hit are left out; they make up all but 4.5% or so of the library.
SMILES,EBNA-1 inh,GRIN3A LBD mod,Rpn11 block,ZTA counter,TPT1 inh,dFosB activator
COc1ccc(N2CCN(S(=O)(=O)c3ccc(-c4cnc(C5CC5)o4)cc3)CC2)cc1,6.9,0.1,-9.5,-0.4,1.2,11.6
c1ccc2nc(N3CCCC3)c(N3CCCC3)nc2c1,-2.9,11.2*,-1.1,9.8,-10.5,4.1
O=C(Nc1cccc(Cl)c1Cl)c1cc(S(=O)(=O)NCCc2ccccc2)ccc1F,12.8,18.5*,-4.0,7.4,-3.0,-5.7
Cc1cc(NC(=O)COC(=O)C2CC(=O)N(c3ccc(C)c(Cl)c3)C2)no1 (stereo unspecified),0.2,20.6*,-0.9,-5.7,-0.3,-9.2
Cc1ccc(C=NNc2ccc([N+](=O)[O-])cn2)cc1,·,-5.3,3.6,·,·,6.6
CCCn1c(=C(C#N)C#N)s/c(=C2\C=Cc3ccccc3N2CC)c1=O,·,-2.5,-2.0,·,·,7.9
Nc1ncnc2c1ncn2[C@@H]1O[C@H](CNC(=O)[C@@H](N)C2CCCCC2)[C@@H](O)[C@H]1O,·,15.4*,2.1,·,·,1.9
OC[C@@H]1[C@@H](c2ccc(Cl)cc2)C(c2ccc(F)cc2)=NN1c1ccccc1,·,29.8*,12.6,·,·,-10.3
Cc1ccc(NC(=O)CCC(=O)Nc2nnc(C3CCCCC3)s2)cc1,4.5,-3.0,2.9,-0.5,-6.2,3.9
Cc1nnc(N/N=C/c2ccccc2O)n1N,-6.5,-2.1,0.1,-5.7,-1.9,2.4
Cc1noc(C)c1COc1ccc(C(=O)OCC(=O)NCCN2C(=O)CSC2=O)cc1,4.2,-1.5,5.1,7.4,0.8,3.5
Fc1ccccc1NC(=S)Nc1ccc(Br)cc1,2.4,25.2*,-1.5,9.9,-1.0,2.8
O=C(CN1C(=O)c2cccc3cccc1c23)NCC1CCCO1 (stereo unspecified),-10.6,15.6*,0.6,10.8,0.1,-5.3
Cc1noc(C)c1S(=O)(=O)N(C)C[C@H]1Oc2c(NC(=O)Nc3ccccc3)cccc2C(=O)N([C@H](C)CO)C[C@@H]1C,·,-0.6,-7.4,·,·,-0.5
CC1(c2ccc(Cl)cc2)NC(=O)N(CC(=O)N2CCCC2)C1=O (stereo unspecified),-8.6,11.2*,-8.3,-13.3,-2.1,-6.2
C=CCN(CC=C)C(=O)Nc1cc(OC)ccc1OC,·,0.8,4.1,·,·,2.1
COc1ccc(CCN2C(=O)C(Oc3ccccc3)C2c2ccc3c(c2)OCO3)cc1 (stereo unspecified),15.1,11.6*,1.7,11.1,-1.0,-3.0
Cc1ccc([N+](=O)[O-])cc1N/C=C/C(=O)c1ccco1,-0.4,1.3,-1.0,-9.0,0.6,-9.4
CC(C)(C)c1ccc(C(=O)OCC(=O)N2CCC(c3ccccc3)=N2)cc1,·,0.4,2.4,7.4,·,-13.6
O=C(Nc1cccc(C(=O)Nc2ccccc2C(=O)O)c1)c1cccc(Cl)c1,11.6,13.6*,5.6,14.4,-5.8,-10.0
COc1cc(OC)cc(C(=O)NNC(=O)CCC(=O)c2cccs2)c1,-5.3,0.7,1.5,7.5,1.3,-4.9
Nc1cccc(Oc2ccc([N+](=O)[O-])cc2)c1,5.3,2.6,0.1,6.4,0.7,-4.4
COc1cc(/C=N/N=C(/N)c2nonc2N)cc(Br)c1OCc1ccccc1C,10.3,15.1*,4.5,-5.5,0.1,13.7
Cc1nc2sccn2c(=O)c1S(=O)(=O)NCC(C)c1ccccc1 (stereo unspecified),0.0,-5.0,-2.1,0.4,-1.4,-7.7
Cc1ccc(S(=O)(=O)NCC(c2ccccc2)N2CCN(c3ccc(F)cc3)CC2)cc1 (stereo unspecified),·,-0.7,-7.0,·,·,0.3
SMILES,EBNA-1 inh,GRIN3A LBD mod,Rpn11 block,ZTA counter,TPT1 inh,dFosB activator
O=C(COc1ccc(Cl)cc1)NCc1ccc(F)cc1,2.7,-2.4,-2.1,-8.7,1.4,-5.5
Nc1[nH]n(-c2ccccc2)c(=O)c1N=Nc1ccccc1[N+](=O)[O-],-17.4,21.0*,2.3,6.1,-1.1,-1.1
Cc1nn(CC(=O)NCc2cccs2)c(=O)c2nn(-c3ccccc3)c(C)c12,-10.7,-1.6,-2.6,-5.3,-1.6,-6.8
CCN(CC)c1ccc(C(=O)OCC(=O)NC(C)(C)C)cc1,2.4,-1.7,-1.1,7.3,-1.6,-11.0
COC(=O)c1cn(C(=O)c2ccc(OC)cc2)c2ccccc12,-5.3,-0.8,2.8,-21.5,1.2,-7.3
Cc1cccc(Nc2nnc(SCC(=O)c3ccc(O)cc3O)s2)c1,3.3,32.8*,-6.7,6.4,1.8,8.8
CSc1ccccc1N=CC1=C(O)CC(C)(C)CC1=O,4.6,-1.6,-5.4,-2.3,-2.8,2.2
Cc1cc(Cl)c(OCCOCCN2CCC(C)CC2)c(Br)c1,4.2,16.7*,4.9,-6.0,0.6,-5.6
Cn1c(SSc2ccc(-c3cccnc3)n2C)ccc1-c1cccnc1,·,0.5,14.1,·,·,3.6
Cc1cccc(N2C(=O)N3[C@H](c4ccc(Cl)cc4)[C@@H]4C(=O)N(C5CCCCC5)C(=O)[C@@H]4[C@]3(Cc3ccc(Cl)cc3)C2=O)c1,-0.3,21.1*,2.3,6.6,-4.6,8.6
O=C(OCc1ccccc1)/C(=C/c1ccccc1Cl)NC(=O)c1ccco1,-0.6,14.8*,2.5,9.2,2.0,-3.2
CC(C)(C)OC(=O)N/N=C/c1ccc(Br)cc1,-5.9,-1.1,1.5,-4.8,-1.8,-4.4
CN(/N=C/c1cc(Cl)cc(Cl)c1O)C(=S)NC(C)(C)C,3.0,31.4*,-2.2,10.1,7.6,-7.7
N#C/C(=C\c1ccc([N+](=O)[O-])o1)c1nc2ccccc2[nH]1,1.1,22.2*,·,-12.1,28.8*,·
COCc1nnc(NC(=O)c2ccc(NC(C)=O)cc2)s1,1.3,23.7*,3.6,4.5,-2.2,-8.5
COc1c(Cl)cc(Cl)cc1C(=O)Nc1ccc(C(=O)O)cc1,14.6,0.6,-0.1,8.3,1.1,-6.6
CC(C)c1c(C(=O)N/N=C/C=C/c2ccccc2)nnn1-c1nonc1N,-1.8,17.3*,-2.3,0.8,-1.4,-10.2
COc1ccc(OC)c(NC(=O)Nc2ccc(Cl)cc2)c1,-1.9,27.9*,1.5,4.9,1.2,-13.5
CCOc1ccc(-c2c(C(=O)N/N=C/c3ccc(O)cc3)nnn2-c2nonc2N)cc1,-6.5,8.4,-6.2,0.7,2.7,-1.6
COc1ccc(C2CC(c3cccc(C(F)(F)F)c3)=NN2c2ccc(S(N)(=O)=O)cc2)cc1 (stereo unspecified),·,28.4*,-1.4,·,·,-6.5
Cc1ccccc1NC(=O)CN1C(=O)N/C(=C\c2ccc(N3CCOCC3)c(F)c2)C1=O,55.6*,0.3,5.4,6.6,2.7,-2.8
CCc1cc(-c2[nH]ncc2-c2ccc([N+](=O)[O-])cc2)c(O)cc1OC,-1.7,29.0*,0.1,0.8,-0.5,-8.9
c1ccc2c(-c3cn4ccccc4n3)c[nH]c2c1,-4.8,·,·,1.5,4.5,·
CC(C)NC(=O)Nc1ccc2c(c1)C(=O)N([C@H](C)CO)C[C@H](C)[C@@H](CN(C)C(=O)Nc1ccc(C(F)(F)F)cc1)O2,·,-2.8,2.6,·,·,-16.8
Cc1ccc(C(=O)CSc2ccccn2)cc1,-2.9,11.0*,-5.4,8.0,3.0,-9.7
COc1ccc(C(=O)COC(=O)c2ccc3c(c2)OCCO3)c(OC)c1,·,4.4,2.7,·,·,-20.6
